A selection: hits, their analogues and other compounds. The true share with any hit is near 10%.
CtBP-E1A blk: CtBP/E1A binding inhibition; AlphaScreen GST-E1A/His-CtBP binding, 1536-well; active compounds read low; activity change, % (test concentration not listed); actives 0.49% (n = 340,000); in the data active means activity change below about -65%; inconclusive means mostly about -30% to -63%; further: on the % scale 0 is the no-effect control and ±100 the full control effect
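In 5 uL wells, 23 nL compound meets equimolar GST-E1A and His-CtBP (5X stock 125 nM each) for 2 h, 37 °C. Beads (5X, 50 ug/mL) then 1 h, 37 °C, dark.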
HP1b chromo inh: HP1-beta chromodomain-methylated histone interaction inhibition | P83916 | AlphaScreen HP1-beta / biotin-H3K9me3 peptide binding | Potency, µM (titrated, usually from 114 µM), for inactives: top-dose activity change, negative = inhibition, usual class: inhibitors | actives 0.56% (n = 390,000) | AID 540317; further: potency means the concentration at half of the fitted maximal effect; nearly all actives have a fitted effect of over 70% in size
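AlphaScreen: HP1-beta (50 nM) preformed 30 min with biotin-H3(1-18)K9me3 peptide (50 nM) in PBS pH 7.4, 0.01% Tween-20. Compound added for 30 min at RT, then streptavidin donor/nickel chelate acceptor beads (10 ug/mL) for 30 min.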
G9a inh: blocks human histone lysine methyltransferase G9a. Q96KQ7. G9a H3K9 monomethylation, AlphaScreen, 2 h. Potency, µM (top dose mostly 102 µM), for inactives: top-dose activity, negative = inhibition, hits mostly inhibitors. actives 8.8% (n = 350,000). AID 504332; further: potency means the concentration at half of the fitted maximal effect; on the % scale 0 is the no-effect control and ±100 the full control effect; nearly all actives have a fitted effect of over 75% in size
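AlphaScreen read-out: biotin-H3K9 peptide (500 nM) methylation by 20 nM enzyme with 20 uM SAM, 2 h at room temperature after 15 min compound preincubation; anti-monomethyl H3K9 antibody plus donor/acceptor beads, 10 min dark.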
JMJD2A Tudor inh: inhibitors of human JMJD2A Tudor domain | Potency, µM (series often up to 114 µM), without a hit: at the highest dose activity change, negative = inhibition, usual class: inhibitors | AlphaScreen JMJD2A-Tudor / H3K4me3 peptide binding | actives 4.4% (n = 390,000); further: potency means the concentration at half of the fitted maximal effect; on the % scale 0 is the no-effect control and ±100 the full control effect; nearly all actives have a fitted effect of over 50% in size
Target sequence (O75164 whole entry, looked up, the tested form may be a part): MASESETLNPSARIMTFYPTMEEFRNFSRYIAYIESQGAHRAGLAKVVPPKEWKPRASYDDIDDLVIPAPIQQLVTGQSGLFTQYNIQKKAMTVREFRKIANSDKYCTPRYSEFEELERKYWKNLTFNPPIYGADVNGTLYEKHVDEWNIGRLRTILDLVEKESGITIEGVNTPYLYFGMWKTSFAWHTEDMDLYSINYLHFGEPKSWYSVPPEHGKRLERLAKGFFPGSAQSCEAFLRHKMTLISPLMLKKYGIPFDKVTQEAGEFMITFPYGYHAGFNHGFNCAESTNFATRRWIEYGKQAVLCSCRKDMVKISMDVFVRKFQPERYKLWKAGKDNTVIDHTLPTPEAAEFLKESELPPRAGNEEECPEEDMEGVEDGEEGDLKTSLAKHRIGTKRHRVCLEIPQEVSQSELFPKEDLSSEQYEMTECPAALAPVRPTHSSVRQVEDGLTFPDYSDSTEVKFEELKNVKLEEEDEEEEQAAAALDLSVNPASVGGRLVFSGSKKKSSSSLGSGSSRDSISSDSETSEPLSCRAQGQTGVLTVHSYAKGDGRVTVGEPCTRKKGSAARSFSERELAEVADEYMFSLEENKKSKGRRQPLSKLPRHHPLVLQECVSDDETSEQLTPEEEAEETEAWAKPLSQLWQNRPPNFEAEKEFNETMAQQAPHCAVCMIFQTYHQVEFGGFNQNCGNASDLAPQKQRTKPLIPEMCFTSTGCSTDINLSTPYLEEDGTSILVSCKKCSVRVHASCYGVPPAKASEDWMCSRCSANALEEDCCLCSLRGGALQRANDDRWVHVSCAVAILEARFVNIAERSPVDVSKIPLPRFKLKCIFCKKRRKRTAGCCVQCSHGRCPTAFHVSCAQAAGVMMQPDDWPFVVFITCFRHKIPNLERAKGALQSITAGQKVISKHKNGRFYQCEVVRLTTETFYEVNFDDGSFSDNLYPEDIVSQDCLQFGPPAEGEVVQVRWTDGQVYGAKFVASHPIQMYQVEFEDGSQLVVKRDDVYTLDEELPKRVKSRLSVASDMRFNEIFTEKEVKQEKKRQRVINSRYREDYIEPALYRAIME
BAZ2B block: BAZ2B (human) inhibition; actives 4.4% (n = 360,000); Q9UIF8; Potency, µM (titrated, usually from 114 µM), inactives show top-dose activity change, negative = inhibition, hits mostly inhibitors; AID 504333; AlphaScreen BAZ2B-H3K14Ac peptide displacement; further: potency means the concentration at half of the fitted maximal effect; on the % scale 0 is the no-effect control and ±100 the full control effect; nearly all actives have a fitted effect of over 60% in size
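BAZ2B (50 nM) with biotin-H3(5-23)K14Ac peptide (50 nM) in PBS pH 7.4, 0.01% Tween-20, preformed 30 min, then compound 30 min at room temperature; top concentration 110uM. AlphaScreen streptavidin donor/nickel chelate acceptor beads (10 ug/mL final), 20 min dark, signal read.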
Six1-Eya2 blk: inhibitors of human Six1/Eya2 interaction. actives 0.56% (n = 360,000). AlphaScreen GST-Six1/His-Eya2 binding, biochemical; active compounds read low. activity change, % (concentration not given with the values); in the data active means activity change below about -65%; inconclusive means mostly about -30% to -63%; further: on the % scale 0 is the no-effect control and ±100 the full control effect
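Homogeneous AlphaScreen proximity assay pairing GST-Six1 with His-tagged Eya2 (added as 5X mix: 250 nM and 500 nM) in 50 mM Tris pH 8.0, 300 mM NaCl, 1 mM TCEP. Glutathione donor and nickel acceptor beads; 1 h, 37 °C, dark.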
* = called active by the depositor; ? = inconclusive; / = no result shown; ! = not confirmed by another sample; [ ] = another dose, or the depositor's remark. Unless noted, the call rests on the fitted dose curve; in most records, active means well fitted inhibition curve with a large enough effect; inconclusive means small, poorly fitted or top-dose-only effect; inactive means no such curve, though single readings can be large or run the other way.

SMILES	CtBP-E1A blk	HP1b chromo inh	G9a inh	JMJD2A Tudor inh	BAZ2B block	Six1-Eya2 blk
COc1ccc(NC(=O)c2sc3nc[nH]c(=O)c3c2C)cc1OC	/	18%	-19%[59 µM]	-7%	2%	/
O=C(NCCCN1CCc2ccccc2C1)C1CCN(S(=O)(=O)N2CCCC2)CC1	2	16%	27%[0.501 µM]	-25%	50µM*	1
CC(C)c1ccc(Cc2cnc(NC(=O)c3ccc4c(c3)CC(c3ccccc3)OC4=O)s2)cc1 (stereo not drawn)	/	33%	3%[59 µM]	-15%	-17%	/
Cc1ccc(S(=O)(=O)NC(=NC(C)C)c2ccccc2)cc1	-3	28%	15%[0.501 µM]	-17%	10%	-1
O=C(OCC(=O)N1CCCc2ccccc21)c1ccc(S(=O)(=O)C(F)F)cc1	5	10%	50µM*	-21%	8%	6
Cn1cccc1/C=C1\CCc2ccccc2C1=O	?	?	?	45µM*	40µM*	-25
Cc1ccc(NC(=O)c2cc(=O)n(Cc3ccccc3)c(=O)[nH]2)cc1C	-2	-10%	1%	10µM*	-29%	0
Cc1ccccc1-c1n[nH]c(=S)o1	4	39%	13µM*	?	-35%	7
O=C(CN1CCN(c2ccccn2)CC1)Nc1cccc(Br)c1	5	53%	45µM*	-22%	-19%	1
COc1ccc(-c2cc(C)no2)cc1S(=O)(=O)Nc1cccc(C(F)(F)F)c1	/	25%	-19%[59 µM]	-2%	0%	/
COc1cc(/C=N/NC(=O)c2ccncc2)cc2c1OCO2	-3	24%	-1%	-9%	-1%	-10
CN(C)c1ncnc2c1ncn2C1OC(CO)C(O)C1O (stereo not drawn)	-1	13%	-2%[59 µM]	-12%	12%	8
CCOC(=O)N1CCC(NC(=S)Nc2ccc3nc(N4CCN(CC)CC4)cc(C)c3c2)CC1	-12	16%	25µM*	-18%[11.4 µM]	?	-3
CC1Cc2cccc3c(O)c(C(=O)c4nn[nH]n4)c(=O)n1c23 (stereo not drawn)	3	61%	8.9µM*	?	?	-4
CC(=O)c1ccc(N2CCN(c3nc4ccccc4c4nc(-c5cccc(C)c5)nn34)CC2)cc1	/	39%	20%[59 µM]	5%	4%	/
COc1ccccc1C(=O)NNC(=O)C(=O)NC(C)(C)C	5	56%	-22%	-10%	89µM*	1
CCn1c(SCC(=O)NCCc2ccccc2)nnc1-c1ccco1	2	31%	40µM*	7%	-3%	-1
COc1ccc2cc1Oc1ccc(cc1)C[C@H]1c3c(cc(OC)c4c3Oc3c(ccc5c3[C@H](C2)N(C)CC5)O4)CCN1C	-4	?	/	20µM*	/	-5
CN(C)c1ccc(-c2nccc(Nc3ccc(F)cc3)n2)cc1	/	/	1%[0.501 µM]	/	/	/
COc1ccc(CCNc2ccc(S(=O)(=O)N3CCCC3)cc2[N+](=O)[O-])cc1	-29	?	?	?	?	?
Cc1ccc2c(NC(=O)c3ccco3)cccc2n1	-22	39%	50µM*	-23%	-12%	0
CC1(C)CC(=O)C(C(C2=C(O)CC(C)(C)CC2=O)c2cccs2)C(=O)C1 (stereo not drawn)	8	21%	45µM*	-19%	3%	7
C=CCOc1cccc(C2C(C(=O)c3ccco3)=C(O)C(=O)N2Cc2ccco2)c1 (stereo not drawn)	-9	5%	45µM*	-36%	-37%	-13
CCN(Cc1ccccc1)S(=O)(=O)c1ccc(C(=O)N(CCCN(C)C)c2nc3cc(C)cc(C)c3s2)cc1	?	?	25µM*	?	?	-29
Cc1cc(C)c2sc(N(CCCN(C)C)C(=O)CN3C(=O)c4ccccc4C3=O)nc2c1	-3	63%	50µM*	-14%[11.4 µM]	?	-6
SMILES	CtBP-E1A blk	HP1b chromo inh	G9a inh	JMJD2A Tudor inh	BAZ2B block	Six1-Eya2 blk
CC(C(=O)NCc1ccccc1F)n1ccc2cc(S(=O)(=O)N3CCCC3)ccc21 (stereo not drawn)	/	27%	-8%[59 µM]	-4%	-20%	/
Oc1cc(O)c(CN2CCOCC2)cc1CN1CCOCC1	-3	71µM*	/	79µM*	/	-1
CCOC(=O)c1sc(NC(=O)c2cc(CC)on2)c(C(=O)OCC)c1C	/	50%	-3%[59 µM]	4%	3%	/
CCCSc1oc(-c2ccco2)nc1S(=O)(=O)c1ccc(Br)cc1	/	21%	-47%[59 µM]	2%	-18%	/
Cc1cccc(OCCn2c(-c3ccc(Cl)cc3)nc3ccccc3c2=O)c1	/	30%	-33%[59 µM]	3%	14%	/
COc1ccccc1NC(=O)CCS(=O)(=O)c1cc2c3c(c1)CCN3C(=O)CC2	/	11%	20µM*	?	-2%	/
Cn1cccc1/C=N/N1CCN(c2ccccn2)CC1	4	-58%	16µM*	?	50µM*	-19
CCOc1ccc(CCNc2ncnc3onc(-c4ccc(F)cc4)c23)cc1OCC	/	-6%	1%[59 µM]	-3%	1%	/
N#Cc1c(NC(=S)NC(=O)c2ccccc2)sc2c1CCC2	-8	-3%	2.8µM*	45µM*	-31%	-12
CNc1ccccc1C(C)(C)c1cc(-c2cccc(OC)c2)no1	3	32%	1.6µM*	-14%	-32%	-28
CCOC(=O)c1c(C)[nH]c(C)c1S(=O)(=O)N1CCC(C(=O)Nc2ccccn2)CC1	/	5%	-2%[59 µM]	-15%	-24%	/
Cc1ccc(S(=O)(=O)/N=C2\C=C(NS(=O)(=O)c3ccccc3)C(=O)c3ccccc32)cc1	-28	?	/	32µM*	/	?
O=C(NNS(=O)(=O)c1ccc(F)cc1)c1ccccc1O	9	24%	32µM*	2%	?	2
COc1ccc(C2C(=O)N(C3CCC(C)CC3)CC(=O)N2C2CCCCC2)cc1OC (stereo not drawn)	/	13%	-6%[59 µM]	-8%	3%	/
COc1ccc(-c2cc(C(F)(F)F)n3nc(C(=O)Nc4cccc(Cl)c4Cl)cc3n2)cc1OC	/	44%	?	-12%	3%	/
C/C(=N\NC(=O)c1ccc(Cl)cc1)c1ccccn1	?	23%	/	25µM*	7.9µM*	-90*
CCN1CCN(c2nnc(-n3cccc3C(=O)Nc3cccc(OC)c3)s2)CC1	/	31%	-29%[59 µM]	-10%	-9%	/
CCN1CCN(C(c2ccc(OC)cc2)c2c(O)cc(C)n(Cc3ccco3)c2=O)CC1 (stereo not drawn)	/	10%[57 µM]	?	79µM*	-17%	/
COc1cc(C)ccc1OCCCCNCc1ccccc1	/	-34%	/	18µM*	?	3
COc1ccc(-c2cc(C(=O)N(C)CCc3ccc(OC)c(OC)c3)c3ccccc3n2)cc1	-10	20%	/	-13%	-10%	-7
CCOc1ccc(CCNC(=O)c2ccc3c(c2)c(C)c(C)n3C)cc1	/	-18%	?	?	?	/
COc1cccc(-c2nc(N3CCCC3)c3ccccc3n2)c1O	-3	-9%	/	?	?	-8
N#CC(C#N)=c1ccc2c(c1)N1C3=C(CCCC3)CC3CCCCC31N=2 (stereo not drawn)	-6	?	2.2µM*	45µM*	1.8µM*	-26
CCOc1ccccc1-n1nnc(-c2nsc(NC(=O)c3ccc(C)cc3)n2)c1C	/	12%	0%[59 µM]	-23%	1%	/
COC(=O)c1ccc(Cl)cc1NC(=O)N1CC2CCCN2c2ccccc21 (stereo not drawn)	/	3%	8.9µM*	?	?	/
C/C(CCN1CCc2nc(-c3ccccc3)c(-c3ccccc3)cc2C1)=N\OC[C@@H](C)[C@H](OCc1ccccc1)C(C)C	-6	13%	45µM*	-27%	-22%	?
O=C(COc1ccccc1)Nc1nnc(-c2ccco2)o1	-7	15%	?	14µM*	18µM*	?

Source: PubChem BioAssay
